Results reported in PubChem BioAssay (NCI).
About 83,000 compounds went through this panel and 20% of them were active in at least one assay; those are over-represented in the sample as a whole.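 Compound tested at a single concentration for 48 hours in 96-well plates; a percent growth value below 10 was scored as active.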 Calls of active or inactive are those of the source.

The molecules below were run on HCT-15 colon (assay: NCI-60 one-dose screen, 48 h (100 = growth as untreated, 0 = no growth, -100 = all killed)). Details: 10 µM.

SMILES	growth
CNc1nc(NC)c2cn[nH]c2n1	101% (inactive)
O=C(CN1CCNCC1)N1CCOCC1	104% (inactive)
COc1cc(OC)c2ccc(=O)oc2c1	96.4% (inactive)
CCN(CC)CCCC(C)Nc1ccnc(/C=C/c2ccc(Cl)cc2)c1 (centres undefined)	-33.4% (active)
COC1=CC(=O)c2nc(Cl)ccc2C1=O	100% (inactive)
COc1ccccc1NC(=O)C1=C(C)NC(C)=C(C(=O)Nc2ccccc2OC)C1c1cccc([N+](=O)[O-])c1	64.4% (inactive)
N=c1c(C(=O)OCc2ccccc2)ncc(CCl)n1O	99.7% (inactive)
Cc1nc2c(ccc3ccccc32)s1	110% (inactive)
CC(=O)OCC1OC(OC2=C(CC=C(C)C)C(=O)c3ccccc3C2=O)C(OC(C)=O)C(OC(C)=O)C1OC(C)=O (centres undefined)	12.2% (inactive)
O=S(=O)(O)CC(O)CN1CCN(CCO)CC1 (centres undefined)	102% (inactive)
CC1Cc2ccccc2O1 (centres undefined)	99.1% (inactive)
O=c1cc(-c2ccccc2)oc2c1ccc1ccccc12	97.7% (inactive)
CCOC(=O)C1=C(C)NC(=O)NC1c1cccs1 (centres undefined)	103% (inactive)
CC(=O)c1ccc(C)c(N)c1	100% (inactive)
NC(=S)NN=C1CCCC1	77.9% (inactive)
CCN(CC)c1ccc2nc3ccc(=[N+](CC)CC)cc-3oc2c1	35.5% (inactive)
CCCC(=O)Nc1ccc2c(c1)CN1C(=O)c3ccccc3C1=N2	98.3% (inactive)
Cc1cc2nc(CC(=O)c3ccccc3)c(=O)[nH]c2cc1C	87.7% (inactive)
N#Cc1c(N)sc(=S)c2c1CCCC2	104% (inactive)
CCN(CC)C(=O)/C=C(/C)c1ccccc1	104% (inactive)
CC1C(=O)c2ccccc2CC1C(=O)O (centres undefined)	115% (inactive)
CCOc1ccc2[nH]c(=S)sc2c1	108% (inactive)
O=c1c2ccccc2c(Br)c(Br)c2ccccc12	98% (inactive)
O=[N+]([O-])c1ccc(Sc2ccncn2)c([N+](=O)[O-])c1	85.3% (inactive)
C/C(=C\c1cc(Cl)ccc1OCC(=O)O)[N+](=O)[O-]	101% (inactive)
COc1nc(N)nc2c1ncn2C1OC(CO)CC1O (centres undefined)	101% (inactive)
O=c1cc2oc3cc(O)c(O)cc3c(-c3ccccc3O)c-2cc1O	91.7% (inactive)
COc1cc(C(=O)N/N=C/c2cccc([N+](=O)[O-])c2)cc(OC)c1OC	52.1% (inactive)
CC1(C)Nc2cccc3c(N=Nc4ccc(N=Nc5ccccc5)c5ccccc45)ccc(c23)N1	77.5% (inactive)
